Results on 12 compounds are retold here after PubChem BioAssay (NCI).

What all share (experiment): NCI-60 one-dose screen, 48 h (100 = growth as untreated, 0 = no growth, -100 = all killed)
Conditions in all cases: 10 µM unless noted

The subject of assay [1] is HCT-15 colon.
Assay [2] relates to HT29 colon.
The subject of assay [3] is SNB-75 CNS.
Assay [4] has as its system SNB-19 CNS.
In assay [5] the test system is U251 CNS.
The subject of assay [6] is PC-3 prostate.
The test system of assay [7] is SK-MEL-5 melanoma.
Assay [8] relates to UACC-62 melanoma.
Assay [9] relates to LOX IMVI melanoma.
Assay [10] relates to SK-MEL-28 melanoma.

Where “and” joins values, the source holds several entries; their conditions need not be identical. Equal values may be shown once. About 83,000 compounds went through this panel and 20% of them were active in at least one assay; those are over-represented in the sample as a whole.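 Growth was measured after 48 h exposure to one concentration of compound in 96-well plates. Values under 10 count as active.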 A number with no mark means an inactive call. Calls of active or inactive are those of the source.

Regarding `CN1C(=O)/C(=C\C(=O)c2cc3ccccc3oc2=O)c2ccccc21`, the growth in assay [1] was 39.7%; in assay [2], 93.4%; in assay [3], 96.8%; in assay [4], 78.9%; in [5] it was 42.6%; in assay [6], 84.5%. Also, the growth in [7] was 92.1%; in assay [8], 42.6%; in assay [9], 58.9%; in assay [10] it was 60.8%.

Turning to `COc1cc(/C=C/C(=O)c2cnn(-c3cc(=O)[nH]c4ccc(Cl)cc34)c2C)cc(OC)c1OC`, the growth in assay [1] is -40.2% (active); in [2], -71.9% (active); in assay [3], -11.4% (active); in assay [4], -68.9% (active); in assay [5], -65.7% (active); in [6], -26.9% (active). The growth in [7] is -88.9% (active); in assay [8], -49.1% (active); in assay [9], -60.8% (active); in assay [10] it was -69.2% (active).

Turning to `Nc1cccc(-n2c(COc3ccc(I)cc3)nc3ccccc32)c1`, the growth in [1] was 74.6% and 104%; in assay [2], 78.7% and 114%; in assay [3], 52.9% and 91.4%; in assay [4], 93.5% and 98.6%; in assay [5], 84.8% and 101%; in assay [6], 63.9% and 104%. The growth in [7] is 60% and 99.8%; in assay [8], 57.6% and 92.2%; in [9], 80% and 101%; in assay [10], 98.9% and 98.7%.

Consider `Cc1cn(-c2cc(NC(=O)c3ccc(C)c(-n4cc(-c5cnc6cccnn56)nn4)c3)cc(C(F)(F)F)c2)cn1`, for which the growth was 84.8% in [1]; 7.41% (active) in assay [2]; 122% in assay [3]; 109% in [4]; 44.3% in [5]; 102% in assay [6]. Also, the growth in [7] is 53.9%; in [8], 11.3%; in assay [9] it was 26.8%; in [10] it was 23.5%.

With `CCCCNc1ccc2c3c(cccc13)C(=O)N(NCC(O)COc1ccc3c(C)cc(=O)oc3c1)C2=O` (stereo not given), the growth in [1] was 77.3%; in assay [2], 100%; in assay [3], 94.1%; in assay [4] it was 83.9%; in assay [5], 96.5%; in assay [6], 84%. For the same compound, the growth in [7] was 77.9%; in [8], 69.2%; in assay [9], 81.3%; in assay [10] it was 103%.

As for `O=C(NNC(=O)c1ccc(OCc2nc3ccc(Cl)cc3[nH]2)cc1)Nc1ccc(Cl)c(C(F)(F)F)c1`, the growth was 97.6% in assay [1]; 68.2% in [2]; 59.8% in assay [3]; 61.1% in assay [4]; 30.7% in assay [5]; 33.3% in assay [6]. Moreover, the growth is 70.4% in assay [7], 61.4% in assay [8], 48.2% in assay [9] and 52.8% in [10].

In the case of `Cn1cc(-c2cc(N)n3nc(-c4c[nH]c5ccc(Cl)cc45)cc3n2)c2cccnc21`, the growth in assay [1] is -56.7% (active); in assay [2], -44.7% (active); in [3], -57.5% (active); in assay [4], -78.3% (active); in assay [5], -82% (active); in assay [6] it was -51.6% (active). Further, the growth is -97.4% (active) in [7], -86.4% (active) in assay [8], -93.6% (active) in [9] and -93.7% (active) in assay [10].

As for `CCCCCCCCCCCCCCCCCC(=O)Nc1ccc(OC)cc1`, the growth in [1] is 99.1%; in [2], 104%; in [3], 144%; in [4], 96.2%; in assay [5], 102%; in [6], 93.3%. Further, the growth was 102% in assay [7], 97.5% in assay [8], 95.9% in assay [9] and 110% in assay [10].

In the case of `COc1cccc2nc(Nc3cccc(NC(=O)c4ccc(CN5CCN(C)CC5)c(C(F)(F)F)c4)c3)ccc12`, the growth is -79.1% (active) in assay [1]; -69.3% (active) in [2]; -97.5% (active) in [3]; -100% (active) in [4]; -73.7% (active) in [5]; -50.9% (active) in assay [6]. For the same compound, the growth is -100% (active) in assay [7], -99.1% (active) in [8], -100% (active) in assay [9] and -100% (active) in assay [10].

`Cc1nc(Nc2ccccn2)sc1C1=NNC(c2ccccc2F)C1` (stereo not given): the growth is 20.8% in assay [1]; 30.4% in assay [2]; 62.3% in assay [3]; 56.1% in assay [4]; 51% in assay [5]; 58.5% in assay [6]. Further, the growth in assay [7] was 48.7%; in assay [8], 29.4%; in [9] it was 31.5%; in assay [10], 65.9%.

Take `CC(=O)Nc1cccc(-n2c(COc3ccc(I)cc3)nc3ccccc32)c1`: the growth is 69.6% and 108% in [1]; 105% and 119% in assay [2]; 57.8% and 93.3% in assay [3]; 93.5% and 103% in assay [4]; 81.8% and 105% in assay [5]; 63.3% and 107% in assay [6]. Further, the growth was 74.1% and 104% in assay [7]; 61.4% and 97.8% in assay [8]; 85.3% and 107% in [9]; 107% and 116% in [10].

Regarding `O=C(Nc1nc2ccc([N+](=O)[O-])cc2s1)Nc1ccc(Cl)cc1Cl`, the growth in assay [1] is 49.1%; in assay [2] it was 64.7%; in assay [3], -24.4% (active); in assay [4], 46.6%; in assay [5], 11.4%; in assay [6], 47.3%. Also, the growth in assay [7] is 27.5%; in [8], 56%; in [9] it was 34.8%; in [10], 79.5%.
